Screening data as filed in PubChem.
G9a inh-1 = blocks human histone lysine methyltransferase G9a; AID 504332; G9a H3K9 monomethylation, AlphaScreen, 2 h; Potency, µM (doses to about 102 µM), for inactives: at the highest dose activity, negative = inhibition, actives largely listed as inhibitors; 350,000 compounds, 8.8% hits; Q96KQ7; note: potency is the fitted concentration of half-maximal effect; % is set by controls: 0 for no effect and ±100 for the full control effect; nearly all actives have a fitted effect of over 75% in size
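Methyltransferase reactions run at room temperature for 2 h (20 nM enzyme, 500 nM biotin-H3K9 peptide, 20 uM SAM) after a 15 min compound preincubation; product detected by AlphaScreen beads and anti-H3K9me1 antibody.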
HP1b binding inh = blocks HP1-beta chromodomain binding to methylated histone tails; P83916; AlphaScreen HP1-beta / biotin-H3K9me3 peptide binding; Potency, µM (doses to about 114 µM), for inactives: top-dose activity change, negative = inhibition, usual class: inhibitors; 390,000 compounds, 0.56% hits; note: potency is the fitted concentration of half-maximal effect; nearly all actives have a fitted effect of over 70% in size
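HP1-beta protein (50 nM final) preincubated 30 min at room temperature with biotinylated H3(1-18)K9me3 peptide (50 nM) in PBS pH 7.4, 0.01% Tween-20, then compound added for 30 min. AlphaScreen streptavidin donor/nickel chelate acceptor beads (10 ug/mL final), 30 min dark, luminescence read.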
L3MBTL1 inh-1 = inhibitors of human L3MBTL1; AlphaScreen L3MBTL1–H3K9me1 peptide binding; Q9Y468; AID 485360; 230,000 compounds, 0.66% hits; Potency, µM (doses to about 57.1 µM), for inactives: top-dose activity, negative = inhibition, most hits filed as inhibitors; note: potency is the fitted concentration of half-maximal effect; % is set by controls: 0 for no effect and ±100 for the full control effect; nearly all actives have a fitted effect of over 60% in size
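L3MBTL1 (50 nM) pre-complexed 30 min with biotinylated H3(1-15)K9me1 peptide (75 nM), then compounds added for 30 min at room temperature; AlphaScreen streptavidin donor/nickel chelate acceptor beads (10 ug/mL final) read after 30 min dark incubation.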
JMJD2A Tudor inh = blocks the human JMJD2A Tudor domain | Potency, µM (top dose mostly 114 µM), for inactives: top-dose activity change, negative = inhibition, usual class: inhibitors | AlphaScreen JMJD2A-Tudor / H3K4me3 peptide binding | AID 504339 | 390,000 compounds, 4.4% hits | O75164; note: potency is the fitted concentration of half-maximal effect; % is set by controls: 0 for no effect and ±100 for the full control effect; nearly all actives have a fitted effect of over 50% in size
BAZ2B block = BAZ2B (human) inhibition; Q9UIF8; AlphaScreen BAZ2B-H3K14Ac peptide displacement; Potency, µM (titrated, usually from 114 µM), for inactives: at the highest dose activity change, negative = inhibition, most hits filed as inhibitors; 360,000 compounds, 4.4% hits; note: potency is the fitted concentration of half-maximal effect; % is set by controls: 0 for no effect and ±100 for the full control effect; nearly all actives have a fitted effect of over 60% in size
Target sequence (Q9UIF8 whole entry, looked up): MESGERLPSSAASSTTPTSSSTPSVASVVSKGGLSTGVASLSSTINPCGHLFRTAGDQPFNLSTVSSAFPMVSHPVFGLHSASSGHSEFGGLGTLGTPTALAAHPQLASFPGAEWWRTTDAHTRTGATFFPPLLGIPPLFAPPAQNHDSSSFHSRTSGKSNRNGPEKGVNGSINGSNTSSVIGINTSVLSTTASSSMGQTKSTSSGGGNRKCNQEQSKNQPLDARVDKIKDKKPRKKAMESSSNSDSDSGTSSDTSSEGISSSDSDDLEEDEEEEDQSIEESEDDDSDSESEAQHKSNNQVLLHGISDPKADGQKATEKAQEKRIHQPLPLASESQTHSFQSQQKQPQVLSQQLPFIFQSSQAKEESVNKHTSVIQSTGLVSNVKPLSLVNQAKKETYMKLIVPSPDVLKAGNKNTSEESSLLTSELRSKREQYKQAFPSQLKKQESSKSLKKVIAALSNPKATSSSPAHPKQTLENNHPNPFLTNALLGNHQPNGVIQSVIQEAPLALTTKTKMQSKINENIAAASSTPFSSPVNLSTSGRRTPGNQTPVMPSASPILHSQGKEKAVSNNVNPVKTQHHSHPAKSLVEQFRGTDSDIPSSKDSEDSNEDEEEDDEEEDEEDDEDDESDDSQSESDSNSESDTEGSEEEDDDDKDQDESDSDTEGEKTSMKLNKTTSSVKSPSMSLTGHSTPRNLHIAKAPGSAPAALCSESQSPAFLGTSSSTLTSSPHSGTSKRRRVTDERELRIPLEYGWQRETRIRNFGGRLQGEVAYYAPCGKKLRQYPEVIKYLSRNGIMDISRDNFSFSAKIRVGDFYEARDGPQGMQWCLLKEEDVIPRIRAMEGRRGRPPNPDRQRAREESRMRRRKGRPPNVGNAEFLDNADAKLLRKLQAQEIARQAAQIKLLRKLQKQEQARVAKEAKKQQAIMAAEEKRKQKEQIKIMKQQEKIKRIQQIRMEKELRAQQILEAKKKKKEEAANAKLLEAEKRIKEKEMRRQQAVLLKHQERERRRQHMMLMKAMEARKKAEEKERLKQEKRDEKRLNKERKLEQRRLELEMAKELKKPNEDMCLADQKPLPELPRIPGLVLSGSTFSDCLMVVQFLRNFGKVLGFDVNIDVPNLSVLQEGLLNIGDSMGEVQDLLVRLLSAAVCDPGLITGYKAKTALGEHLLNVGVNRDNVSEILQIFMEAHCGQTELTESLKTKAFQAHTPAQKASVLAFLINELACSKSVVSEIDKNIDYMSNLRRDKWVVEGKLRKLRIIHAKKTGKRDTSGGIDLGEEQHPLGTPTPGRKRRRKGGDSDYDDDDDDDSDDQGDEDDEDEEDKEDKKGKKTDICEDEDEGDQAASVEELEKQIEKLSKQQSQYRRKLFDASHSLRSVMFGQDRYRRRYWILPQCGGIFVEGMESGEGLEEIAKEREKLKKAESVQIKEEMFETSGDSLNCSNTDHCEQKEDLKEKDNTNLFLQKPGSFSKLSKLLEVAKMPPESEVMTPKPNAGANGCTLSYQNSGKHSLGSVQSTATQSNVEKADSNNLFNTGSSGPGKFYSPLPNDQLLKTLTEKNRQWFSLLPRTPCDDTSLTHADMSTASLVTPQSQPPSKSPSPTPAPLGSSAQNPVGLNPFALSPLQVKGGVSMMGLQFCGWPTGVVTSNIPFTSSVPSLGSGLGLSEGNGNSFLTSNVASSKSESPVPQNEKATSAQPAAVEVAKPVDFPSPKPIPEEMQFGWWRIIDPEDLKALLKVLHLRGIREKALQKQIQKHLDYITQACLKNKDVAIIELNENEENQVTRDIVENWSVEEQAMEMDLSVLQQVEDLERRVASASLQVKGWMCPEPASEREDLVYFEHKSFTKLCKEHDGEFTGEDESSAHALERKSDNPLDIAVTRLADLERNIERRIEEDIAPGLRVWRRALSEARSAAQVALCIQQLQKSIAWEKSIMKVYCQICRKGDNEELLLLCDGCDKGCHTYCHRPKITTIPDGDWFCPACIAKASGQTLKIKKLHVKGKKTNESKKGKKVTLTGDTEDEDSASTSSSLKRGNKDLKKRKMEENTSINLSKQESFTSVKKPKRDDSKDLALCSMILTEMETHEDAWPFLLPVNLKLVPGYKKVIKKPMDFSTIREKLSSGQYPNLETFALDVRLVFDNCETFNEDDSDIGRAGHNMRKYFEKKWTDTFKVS
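Multi-concentration screen (max 110 uM) measuring displacement of acetylated histone H3 peptide from BAZ2B by AlphaScreen, using 50 nM protein, 50 nM peptide and 10 ug/mL streptavidin donor plus Ni-chelate acceptor beads.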
PI5P4K alpha inh = PI5P4K alpha (human) kinase inhibition | P48426 | PI5P4Kalpha enzyme, ADP-Glo luminescence, 60 min; stronger effect = lower value | max response, % | 330,000 compounds, 1.2% hits; active = max response of -50% or lower; inconclusive = between -30% and -50%; inactive = -30% or higher; note: value at the top dose of about 77 µM; % is set by controls: 0 for no effect and ±100 for the full control effect
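Enzyme plus substrate dispensed, test compounds pinned in, then ATP (5 microM final) added. After 60 min at RT, ADP-Glo reagent 1 for 45 min and reagent 2 for 30 min preceded luminescence imaging.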
L3MBTL1 inh-2 = blocks human L3MBTL1 methyl-lysine binding | AID 540279 | L3MBTL1 methyl-lysine binding inhibition, biochemical qHTS | 500 compounds, 91% hits | shares compounds with L3MBTL1 inh-1 | Potency, µM, hits mostly inhibitors; note: potency is the fitted concentration of half-maximal effect; nearly all actives have a fitted effect of over 70% in size
L3MBTL1 ctr = interferes with AlphaScreen signal in L3MBTL1 counterscreen; Potency, µM (doses to about 57.1 µM), inactives show at the top dose activity change, negative = inhibition, usual class: inhibitors; 500 tested, under 10 active; AlphaScreen counterscreen, signal inhibition; AID 602224; shares compounds with L3MBTL1 inh-1; note: potency is the fitted concentration of half-maximal effect; 0% is about no effect
ME-1 growth = reduces ME-1 leukemia cell proliferation | Potency, µM (highest dose often 56.1 µM), without a hit: at the highest dose activity change, negative = inhibition, hits mostly inhibitors | AID 504370 | 140 compounds, 20% hits | shares compounds with BAZ2B block | ME-1 cell proliferation, ATP luminescence, 48 h
G9a inh-2 = confirmation of human histone methyltransferase G9a inhibitors. shares compounds with JMJD2A Tudor inh. G9a H3K9 monomethylation, AlphaScreen, 2 h. Potency, µM, hits mostly inhibitors. 370 compounds, 89% hits. AID 588344; note: potency is the fitted concentration of half-maximal effect; nearly all actives have a fitted effect of over 65% in size
ADP-Glo counter = ADP-Glo luciferase interference, PI5P4K counter-screen. shares compounds with PI5P4K alpha inh. ADP-Glo detection counter-screen, luciferase luminescence, no enzyme. Potency, µM (highest dose often 76.9 µM), inactives show at the top dose activity change, negative = inhibition, most hits filed as inhibitors. 1,100 tested, under 10 active. AID 743285
Active calls of the source: *; [ ] = another dose, or the depositor's remark. Only some compounds are listed: those with a hit (about 11% of all), similar ones and a draw of the others. Unless noted, calls come from the whole dose curve; as a rule, active = well fitted curve in the direction sought with a large enough effect; inconclusive = small, poorly fitted or top-dose-only effect, or another doubt; inactive = no such curve, though single readings can be large; an effect the other way counts as inactive or inconclusive.

Screening CCCCN(C(=O)c1cccc(-n2cccc2)c1)c1c(N)n(CCC)c(=O)[nH]c1=O returned G9a inh-1 3.8%[0.501 µM], HP1b binding inh 79.4µM*, L3MBTL1 inh-1 14.1µM*, JMJD2A Tudor inh 14.1µM*, BAZ2B block 44.7µM*, PI5P4K alpha inh -60.9*, L3MBTL1 inh-2 9.47*, L3MBTL1 ctr 7.3% and ADP-Glo counter 1.9%.
Screening O=C(Nc1cccc(S(=O)(=O)NC2=NCCCCC2)c1)c1cc(-c2ccco2)nc2ccccc12 returned G9a inh-1 inconclusive, HP1b binding inh inconclusive, L3MBTL1 inh-1 35.5µM*, JMJD2A Tudor inh -20.1%, BAZ2B block inconclusive, PI5P4K alpha inh -73.0*, L3MBTL1 inh-2 2.99*, L3MBTL1 ctr 2.6% and ADP-Glo counter -9.5%.
`O=C(NCCc1ccc(Cl)cc1)c1cccc(S(=O)(=O)N2CCCC2)c1` gave PI5P4K alpha inh -10.2.
Screening CC(Cc1c[nH]c2ccccc12)C(=O)O (centres undefined) returned G9a inh-1 10µM*, HP1b binding inh inconclusive, L3MBTL1 inh-1 2µM*, JMJD2A Tudor inh 25.1µM*, BAZ2B block 44.7µM*, PI5P4K alpha inh 0.9, L3MBTL1 inh-2 2.99*, L3MBTL1 ctr 2.4% and ME-1 growth -10.4%[25.6 µM].
`CCOC(=O)CN(Cc1ccccc1)C(C(=O)NC1CCCCC1)c1ccccc1` (centres undefined) gave G9a inh-1 9.4%[59 µM], HP1b binding inh 31.3%, JMJD2A Tudor inh 0.0% and BAZ2B block 11.1%.
COc1ccc(S(=O)(=O)N2CCN(Cc3nc4ccc(C)cc4o3)CC2)cc1Cl was read as G9a inh-1 -10.6%[59 µM], HP1b binding inh 13.6%, JMJD2A Tudor inh -13.9% and BAZ2B block -30.4%.
CCOC(=O)c1c(-c2ccco2)csc1NC(=O)COC(=O)c1cnc(C)cn1 was read as G9a inh-1 6.1%[0.501 µM], HP1b binding inh inconclusive, L3MBTL1 inh-1 31.6µM*, JMJD2A Tudor inh inconclusive, BAZ2B block 50.1µM*, PI5P4K alpha inh -51.2*, L3MBTL1 inh-2 23.8*, L3MBTL1 ctr -0.2% and ADP-Glo counter 0.4%.
`Cc1ccc(-c2nn3c(C)nnc3s2)cc1NC(=O)c1ccc(-c2cccc(Cl)c2)o1` gave G9a inh-1 inconclusive, HP1b binding inh 55.1%, L3MBTL1 inh-1 22.4µM*, JMJD2A Tudor inh inconclusive, BAZ2B block -7.9%, PI5P4K alpha inh -52.5*, L3MBTL1 inh-2 7.52*, L3MBTL1 ctr 1.9% and G9a inh-2 inconclusive.
c1ccc2c(c1)OCC(c1nn3c(Cn4nnc5ccccc54)nnc3s1)O2 (centres undefined) was read as G9a inh-1 5.01µM*, HP1b binding inh inconclusive, L3MBTL1 inh-1 35.5µM*, JMJD2A Tudor inh inconclusive, BAZ2B block 50.1µM*, L3MBTL1 inh-2 inconclusive and L3MBTL1 ctr 6.0%.
For Cc1ccc(-c2csc3ncnc(NCCC(=O)O)c23)cc1C the results were G9a inh-1 21.7%, HP1b binding inh 28.6%, L3MBTL1 inh-1 4.5%, JMJD2A Tudor inh -16.7%, BAZ2B block 9.8% and ADP-Glo counter -2.3%.
`O=C(Cc1ccc(S(=O)(=O)N2CCOCC2)s1)Nc1nc2c(s1)CCCC2` gave HP1b binding inh inconclusive, L3MBTL1 inh-1 11.2µM*, JMJD2A Tudor inh 56.2µM*, BAZ2B block 17.8µM*, PI5P4K alpha inh -65.9*, L3MBTL1 inh-2 6.7*, L3MBTL1 ctr -22.0% and ADP-Glo counter -3.2%.
CSCCC(NC(=O)c1ccccc1)C(=O)Nc1ccncc1 (centres undefined) was read as G9a inh-1 -15.3%[12.7 µM], HP1b binding inh inconclusive, L3MBTL1 inh-1 -5.5%, JMJD2A Tudor inh -15.8%, BAZ2B block -18.1% and PI5P4K alpha inh 3.4.
Screening Cc1cc(NC2CCCCC2)nc(-n2nc(C)cc2C)n1 returned G9a inh-1 37.8%[59 µM].
`CCCN(C(=O)c1cccc(-n2cccc2)c1)c1c(N)n(Cc2ccccc2)c(=O)[nH]c1=O` gave G9a inh-1 44.7µM*, HP1b binding inh 44.7µM*, L3MBTL1 inh-1 10µM*, JMJD2A Tudor inh 15.8µM*, BAZ2B block 50.1µM*, PI5P4K alpha inh -88.2*, L3MBTL1 inh-2 4.74*, L3MBTL1 ctr 10.4% and ADP-Glo counter -8.2%.
`Cc1ccc(C)c(S(=O)(=O)c2nnn3c2nc(NC(C)C)c2sccc23)c1` gave G9a inh-1 -28.7%[59 µM], HP1b binding inh 13.0%, JMJD2A Tudor inh -25.6% and BAZ2B block -14.8%.
Screening COc1ccccc1CN1C[C@@H]2C[C@@H](c3ccccc3C)N3CCC[C@@]23C1=O returned G9a inh-1 5.1%, HP1b binding inh 6.2%, L3MBTL1 inh-1 -13.2%, JMJD2A Tudor inh -28.3%, BAZ2B block -10.9% and PI5P4K alpha inh -6.2.
`CCCN(C(=O)c1cc2c(s1)CCC2)c1c(N)n(Cc2ccccc2)c(=O)[nH]c1=O` gave HP1b binding inh 30.9%, L3MBTL1 inh-1 17.8µM*, JMJD2A Tudor inh -30.1%, BAZ2B block inconclusive, PI5P4K alpha inh -66.4*, L3MBTL1 inh-2 5.32*, L3MBTL1 ctr 7.6% and ADP-Glo counter 1.5%.
`Cc1nnc(NC(=O)c2ccc(F)c(S(=O)(=O)N3CCOCC3)c2)s1` gave HP1b binding inh 16.6%, L3MBTL1 inh-1 35.0%, JMJD2A Tudor inh -14.6% and PI5P4K alpha inh 2.3.
O=C(c1cccc(F)c1)N1CCC2(CC1)CN(C(c1ccccc1)c1ccccc1)C2 was read as G9a inh-1 5.6%[12.7 µM].
